# Measurements reported in PubChem BioAssay (NCI).
# About 79,000 compounds went through this panel and 15% of them were active in at least one assay; those are over-represented in the sample as a whole. A number with no mark means an inactive call. Active and inactive are the calls of the source. No stated cut-off is given here; in the data, active means growth inhibition above about 70%; inactive means the rest.
# Assay: NCI Yeast Anticancer Drug Screen. Data for the rad50 strain (AID 155);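 further: 0% = growth of vehicle-only cultures of the same strain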
# Conditions: S. cerevisiae rad50 strain growth inhibition; at 50.0 µM; stronger effect = higher value
# How it was run: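 Readout: growth inhibition relative to vehicle-treated cultures. Compound exposure was carried out in a genetically defined yeast strain deficient in DNA damage repair.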
row,Compound,growth inhibition
1,OC(c1ccccc1)C(CN1CCCCC1)c1ccccc1 (stereo not given),3.9%
2,c1ccc(CSc2ccc3ccccc3c2)cc1,-4.3%
3,CC1(C(=O)O)CCCC2(C)c3ccc(O)cc3CCC12 (stereo not given),37%
4,CCC(=O)C1(N2CCOCC2)CCN(CCCC(=O)c2ccc(F)cc2)CC1,-25.4%
5,CC(C)C(C(N)=O)C(C)C,3.6%
6,CCCCCCCCCCCCCCCCOc1ccc(-c2cc(=O)n(C)n2C)cc1OC,-14.1%
7,O=C1OC(c2ccc([N+](=O)[O-])cc2)=N/C1=C\c1ccc(Cl)c(Cl)c1,31.9%
8,CCc1cc2c(Nc3ccccc3)c3c(nc2s1)CCCC3,-15.3%
9,CCOC(=O)c1c2ccc(/C=C/c3ccccn3)ccc-2c(C(=O)OCC)c1N,15.2%
10,CN(C)CCCNc1nc(Cl)nc2nc(-c3ccccc3)c(-c3ccccc3)nc12,50.2%
11,OCC1C2C=CC1CC2 (stereo not given),-1.4%
12,O=c1[nH]c(=O)c2nc[nH]c(=O)c2[nH]1,-8.55%
13,Cc1cc(C)[n+](C)c(/C=C\c2ccccc2Cl)n1,5.2%
14,O=C(CSc1cc(Cl)c(Cl)cc1Cl)Nc1cccc(Cl)c1,-7.9%
15,Cn1cc(C(=O)c2ccccc2)c2ccccc2c1=O,41.5%
16,O=C1CC23CC(=O)CC2(C1)c1ccccc1C3=O (stereo not given),11.1%
17,O=C1C(=O)c2ccccc2C(O)=C1c1ccccc1,28.6%
18,CC(=O)Nc1ccc(S(=O)(=O)NCCC(=O)O)cc1,-9.7%
19,C[N+]1(C)CCN(S(=O)(=O)c2ccccc2)c2ccccc21,-10.1%
20,CCc1ccc(-c2c(-c3ccccc3)c(-c3ccccc3)c(-c3ccccc3)c(-c3ccccc3)c2-c2ccccc2)cc1,31.1%

row,Compound,growth inhibition
1,CCOc1ccccc1NC(=O)Nc1ccccc1Cl,-0.1%
2,Cc1ccc(CNc2ccccc2)cc1,18.9%
3,NC(N)=NS(=O)(=O)c1ccc(Nc2c3ccccc3nc3c(C(=O)N4CCN(CCO)CC4)cccc23)cc1,-0.4%
4,CC(=O)NC(Cc1ccc(C)cc1)C(=O)O (stereo not given),3.35%
5,CNC(=O)NC(C)(C)CCCCC(C)(C)NC(=O)NC,0.5%
6,CC[N+](CC)(CC)CCCC[P+](CC)(CC)CC,15.8%
7,O=C(CCc1ccccc1)NC(=S)Nc1cc(C(F)(F)F)ccc1Cl,13.2%
8,CC1(CO)C(O)CCC2(C)C1C(O)CC1CC3CC12CCC3(O)CO (stereo not given),-12.8%
9,O=C(CN1CCCc2ccccc21)c1ccccc1,6.75%
10,N=C(N)SCC(=O)c1ccc([N+](=O)[O-])cc1,-6.65%
11,CCCCCCCC(=O)NS(=O)(=O)c1ccccc1,31.7%
12,CCOC(=O)NC(=O)c1cn(C2OC(COC(=O)CCCCCCCCC(=O)OCC3OC(n4cc(C(=O)NC(=O)OCC)c(=O)[nH]c4=O)C4OC(C)(C)OC34)C3OC(C)(C)OC32)c(=O)[nH]c1=O (stereo not given),-42.9%
13,CC1=CC(=O)C(=CN2C(=O)/C(=C\c3cccnc3)NC2=S)C(=O)O1,-21.2%
14,CCC(C(=O)O)C(C)(C)C (stereo not given),6.8%
15,CCOC(=O)[C@H]1Nc2c(cccc2[N+](=O)[O-])[C@H]2OCC[C@@H]12,-12.8%
16,N#CCCOC(=O)Nc1ccccc1,21.9%
17,O=C(O)CNC(=O)C(Cc1ccccc1)NC(=O)CNC(=O)C(CSC(c1ccccc1)c1ccccc1)NC(=O)C(CSC(c1ccccc1)(c1ccccc1)c1ccccc1)NC(=O)OCc1ccccc1 (stereo not given),-0.75%
18,Cc1ccc(S(=O)(=O)OC(c2ccc(C(OS(=O)(=O)c3ccc(C)cc3)(C(F)(F)F)C(F)(F)F)cc2)(C(F)(F)F)C(F)(F)F)cc1,4.45%
19,CC1(C)OC2OC(C3CC3)C(O)C2O1 (stereo not given),-4.1%
20,O=C1OC(=O)c2ccc(SCC(O)CCl)c3cccc1c23 (stereo not given),99.4% (active)

# Assay: NCI Yeast Anticancer Drug Screen. Data for the mec2-1 strain (AID 157)
# Conditions: S. cerevisiae mec2-1 strain, at 50.0 µM, stronger effect = higher value
# How it was run: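 Vehicle-treated cultures served as reference for growth inhibition of compound-exposed mec2-1 yeast.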
row,Compound,growth inhibition
1,OC(c1ccccc1)C(CN1CCCCC1)c1ccccc1 (stereo not given),2.55%
2,c1ccc(CSc2ccc3ccccc3c2)cc1,-20.1%
3,CC1(C(=O)O)CCCC2(C)c3ccc(O)cc3CCC12 (stereo not given),29.9%
4,CCC(=O)C1(N2CCOCC2)CCN(CCCC(=O)c2ccc(F)cc2)CC1,-9.45%
5,CC(C)C(C(N)=O)C(C)C,-6.4%
6,CCCCCCCCCCCCCCCCOc1ccc(-c2cc(=O)n(C)n2C)cc1OC,-27.2%
7,O=C1OC(c2ccc([N+](=O)[O-])cc2)=N/C1=C\c1ccc(Cl)c(Cl)c1,21.8%
8,CCc1cc2c(Nc3ccccc3)c3c(nc2s1)CCCC3,-25.8%
9,CCOC(=O)c1c2ccc(/C=C/c3ccccn3)ccc-2c(C(=O)OCC)c1N,-4.75%
10,CN(C)CCCNc1nc(Cl)nc2nc(-c3ccccc3)c(-c3ccccc3)nc12,31%
11,OCC1C2C=CC1CC2 (stereo not given),-1.8%
12,O=c1[nH]c(=O)c2nc[nH]c(=O)c2[nH]1,-8.45%
13,Cc1cc(C)[n+](C)c(/C=C\c2ccccc2Cl)n1,-1.7%
14,O=C(CSc1cc(Cl)c(Cl)cc1Cl)Nc1cccc(Cl)c1,-6.9%
15,Cn1cc(C(=O)c2ccccc2)c2ccccc2c1=O,-4.4%
16,O=C1CC23CC(=O)CC2(C1)c1ccccc1C3=O (stereo not given),-11.8%
17,O=C1C(=O)c2ccccc2C(O)=C1c1ccccc1,22.8%
18,CC(=O)Nc1ccc(S(=O)(=O)NCCC(=O)O)cc1,-16.6%
19,C[N+]1(C)CCN(S(=O)(=O)c2ccccc2)c2ccccc21,-13.4%
20,CCc1ccc(-c2c(-c3ccccc3)c(-c3ccccc3)c(-c3ccccc3)c(-c3ccccc3)c2-c2ccccc2)cc1,6.3%

row,Compound,growth inhibition
1,CCOc1ccccc1NC(=O)Nc1ccccc1Cl,-2.15%
2,Cc1ccc(CNc2ccccc2)cc1,-6.45%
3,NC(N)=NS(=O)(=O)c1ccc(Nc2c3ccccc3nc3c(C(=O)N4CCN(CCO)CC4)cccc23)cc1,-7.8%
4,CC(=O)NC(Cc1ccc(C)cc1)C(=O)O (stereo not given),-3.75%
5,CNC(=O)NC(C)(C)CCCCC(C)(C)NC(=O)NC,17.3%
6,CC[N+](CC)(CC)CCCC[P+](CC)(CC)CC,-9.15%
7,O=C(CCc1ccccc1)NC(=S)Nc1cc(C(F)(F)F)ccc1Cl,14.2%
8,CC1(CO)C(O)CCC2(C)C1C(O)CC1CC3CC12CCC3(O)CO (stereo not given),-17.9%
9,O=C(CN1CCCc2ccccc21)c1ccccc1,6.7%
10,N=C(N)SCC(=O)c1ccc([N+](=O)[O-])cc1,4.95%
11,CCCCCCCC(=O)NS(=O)(=O)c1ccccc1,20.7%
12,CCOC(=O)NC(=O)c1cn(C2OC(COC(=O)CCCCCCCCC(=O)OCC3OC(n4cc(C(=O)NC(=O)OCC)c(=O)[nH]c4=O)C4OC(C)(C)OC34)C3OC(C)(C)OC32)c(=O)[nH]c1=O (stereo not given),-39.5%
13,CC1=CC(=O)C(=CN2C(=O)/C(=C\c3cccnc3)NC2=S)C(=O)O1,-12.2%
14,CCC(C(=O)O)C(C)(C)C (stereo not given),0.55%
15,CCOC(=O)[C@H]1Nc2c(cccc2[N+](=O)[O-])[C@H]2OCC[C@@H]12,-22.3%
16,N#CCCOC(=O)Nc1ccccc1,2.4%
17,O=C(O)CNC(=O)C(Cc1ccccc1)NC(=O)CNC(=O)C(CSC(c1ccccc1)c1ccccc1)NC(=O)C(CSC(c1ccccc1)(c1ccccc1)c1ccccc1)NC(=O)OCc1ccccc1 (stereo not given),27%
18,Cc1ccc(S(=O)(=O)OC(c2ccc(C(OS(=O)(=O)c3ccc(C)cc3)(C(F)(F)F)C(F)(F)F)cc2)(C(F)(F)F)C(F)(F)F)cc1,6.65%
19,CC1(C)OC2OC(C3CC3)C(O)C2O1 (stereo not given),4.75%
20,O=C1OC(=O)c2ccc(SCC(O)CCl)c3cccc1c23 (stereo not given),99.5% (active)
